The nature of assay [1]: ATG_TAL_CIS: Attagene CIS-FACTORIAL HepG2 Assay for human TAL Basal Promoter (AID 2282966; active = hit-call score of the fitted dose curve at least 0.9, where 1 is the maximum; inactive = score below 0.9;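 note: background control endpoint measuring basal TAL promoter reporter mRNA not a specific factor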). The following applies: HepG2 Attagene cis-factorial TAL promoter reporter; actives raise or lower the signal. A digest of the protocol:
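Transiently transfected HepG2 (cis-regulated reporter units), 24 h treatment, mRNA read by fluorescent CE after RT-PCR; bidirectional fit, DMSO baseline.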

Assay [2] can be described thus: ATG_TGFb_CIS: Attagene CIS-FACTORIAL HepG2 Assay for human Transforming Growth Factor (TGF) (AID 2282967; active = hit-call score of the fitted dose curve at least 0.9, where 1 is the maximum; inactive = score below 0.9). Conditions: HepG2 Attagene CIS TGFb reporter, mRNA transcription; actives raise or lower the signal. A digest of the protocol:
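Readout: fluorescently labeled reporter cDNA fragments resolved by capillary electrophoresis after RT-PCR. Transfected HepG2 cells dosed for 24 h; endogenous TF activity at TGFB1-linked cis element; gain or loss fitted relative to DMSO.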

A short description of assay [3]: ATG_VDRE_CIS: Attagene CIS-FACTORIAL HepG2 Assay for human Vitamin D Receptor Element (VDRE) (AID 2282968; active = hit-call score of the fitted dose curve at least 0.9, where 1 is the maximum; inactive = score below 0.9). Conditions: HepG2 VDRE cis-reporter transcription, actives raise or lower the signal. A digest of the protocol: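 Readout is VDRE-driven reporter mRNA reflecting endogenous factor activity in human HepG2 cells, sampled 24 h post-dose. Quantification used labelled RT-PCR products separated by capillary electrophoresis; bidirectional analysis relative to DMSO.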

Assay [4] has as its target X-box-binding protein 1 (Homo sapiens) (UniProt P17861). Nature of the assay: ATG_Xbp1_CIS: Attagene CIS-FACTORIAL HepG2 Assay for human X-box Binding Protein 1 (XBP1) (AID 2282972; active = hit-call score of the fitted dose curve at least 0.9, where 1 is the maximum; inactive = score below 0.9). The following applies: HepG2 XBP1 cis-element reporter, Attagene multiplex; actives raise or lower the signal. A digest of the protocol: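 Human hepatoma HepG2, cis-element reporter system, 24 h treatment; mRNA quantified by RT-PCR/CE fluorescence; fit relative to DMSO.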

Assay [5] deals with Oxysterols receptor LXR-alpha (Homo sapiens) (UniProt Q13133). Nature of the assay: ATG_LXRa_TRANS: Attagene TRANS-FACTORIAL HepG2 Assay for human Liver X Receptor alpha (LXRa) (AID 2282980). The following applies: HepG2 Attagene TRANS reporter, LXRa transactivation. A digest of the protocol:
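HepG2 cells were transiently transfected with multiplexed reporter units driven by chimeric LXRa–GAL4 fusion proteins, then dosed for 24 h. Reporter mRNA was quantified by RT-PCR, fluorescent labelling and capillary electrophoresis; gain of signal fitted against DMSO baseline.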

For assay [6], the target named is Oxysterols receptor LXR-beta (Homo sapiens) (UniProt P55055). Put plainly: ATG_LXRb_TRANS: Attagene TRANS-FACTORIAL HepG2 Assay for human Liver X Receptor beta (LXRb) (AID 2282981). The following applies: HepG2 Attagene TRANS GAL4-LXRb reporter, mRNA. A digest of the protocol:
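After 24 h chemical treatment of transfected HepG2 cells carrying exogenous NR-Gal4 chimeras, reporter mRNA was quantified by fluorescent RT-PCR and capillary electrophoresis; activity taken as increase over DMSO controls.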

In assay [7] the target is Hepatocyte nuclear factor 4-alpha (Homo sapiens) (UniProt P41235). Nature of the assay: ATG_HNF4a_TRANS: Attagene TRANS-FACTORIAL HepG2 Assay for human Hepatocyte Nuclear Factor 4 alpha (HNF4a) (AID 2282982). The following applies: HepG2 HNF4a transactivation reporter, mRNA readout. A digest of the protocol:
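Activity of an exogenous HNF4a–Gal4 fusion scored as induced GAL4-UAS reporter transcripts after 24 h chemical exposure of transfected human HepG2 cells. Read-out via RT-PCR with 6-FAM labelling and capillary electrophoresis; rise over DMSO baseline.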

The target of assay [8] is Transcriptional activator Myb (Homo sapiens) (UniProt P10242). Nature of the assay: ATG_Myb_CIS: Attagene CIS-FACTORIAL HepG2 Assay for human Myeloblastosis (Myb) Proto-Oncogene Transcription Factor (AID 2282986; active = hit-call score of the fitted dose curve at least 0.9, where 1 is the maximum; inactive = score below 0.9). The following applies: HepG2 Attagene CIS-FACTORIAL Myb reporter transcription; actives raise or lower the signal. A digest of the protocol:
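In this HepG2 transient-transfection format, cis-regulated reporter mRNA is quantified 24 h post-dosing by RT-PCR with capillary electrophoresis, fitted bidirectionally to DMSO baseline.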

Assay [9] deals with Glucocorticoid receptor (Homo sapiens) (UniProt P04150). Put plainly: ATG_GR_TRANS: Attagene TRANS-FACTORIAL HepG2 Assay for human Glucocorticoid Receptor (GR) (AID 2282978).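 Note: activators score as hits since higher reporter transcript over DMSO is fitted.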 The following applies: HepG2 Attagene TRANS GR reporter, mRNA transcription. A digest of the protocol:
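Exogenous NR-GAL4 fusion activity was assessed through induced GAL4-UAS reporter transcripts in transfected human HepG2 cells, quantified after 24 h by RT-PCR and fluorescent capillary electrophoresis with DMSO as baseline.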

The target of assay [10] is Bile acid receptor (Homo sapiens) (UniProt Q96RI1). Nature of the assay: ATG_FXR_TRANS: Attagene TRANS-FACTORIAL HepG2 Assay for Farnesoid X Receptor (FXR) (AID 2282979).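 Note: hits raise reporter mRNA above DMSO so AC50 marks FXR activation.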 The following applies: HepG2 Attagene TRANS FXR-GAL4 reporter transcription. A digest of the protocol:
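HepG2 cells transiently transfected with reporter constructs in which a chimeric FXR-GAL4 protein drives a GAL4-UAS reporter; 24 h compound exposure. Reporter mRNA measured by RT-PCR, FAM labelling, HpaI digestion and capillary electrophoresis; gain-of-signal versus DMSO.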

Assay [11] is described as follows: ATG_M_06_TRANS: Attagene TRANS-FACTORIAL HepG2 Assay for M06 Transcription Factor (Internal Marker) (AID 2282983).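 Note: reporter transcript level by RT-PCR then capillary electrophoresis fluorescence.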 Conditions: HepG2 Attagene TRANS M06 internal marker reporter. A digest of the protocol: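 In this multiplexed HepG2 system, compounds are incubated 24 h with cells carrying GAL4-UAS reporter units. Reporter RNA is amplified and resolved by capillary electrophoresis, and induction is scored against DMSO.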

A short description of assay [12]: ATG_M_32_TRANS: Attagene TRANS-FACTORIAL HepG2 Assay for M32 Transcription Factor (Internal Marker) (AID 2282984).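 Note: transcript level of a background control reporter unit measured by RT-PCR and capillary electrophoresis.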 The following applies: HepG2 Attagene TRANS M32 internal marker reporter. A digest of the protocol: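 Internal background reporter in transfected HepG2: after 24 h chemical exposure, RNA reverse-transcribed, reporter cDNA amplified, fluorescently labelled and HpaI-cut, then sized by capillary electrophoresis. Gain of signal fitted against DMSO control.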

Assay [13] deals with Nuclear receptor subfamily 4 group A member 2 (Homo sapiens) (UniProt P43354). Put plainly: ATG_NURR1_TRANS: Attagene TRANS-FACTORIAL HepG2 Assay for human Nuclear Receptor Related Protein 1 (NURR1) (AID 2282985). The following applies: HepG2 Attagene TRANS reporter, mRNA readout. A digest of the protocol: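 Reporter transcript induction, measured by RT-PCR with fluorescent labelling, HpaI digestion and capillary electrophoresis, after 24 hr dosing of human HepG2 cells transiently expressing an exogenous NR-Gal4 fusion with GAL4-UAS-driven reporters; DMSO as baseline.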

Assay [14] can be described thus: ATG_M_19_TRANS: Attagene TRANS-FACTORIAL HepG2 Assay for M19 Transcription Factor (Internal Marker) (AID 2282974). Conditions: HepG2 Attagene TRANS-FACTORIAL M19 internal marker reporter. A digest of the protocol:
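Using RT-PCR and capillary electrophoresis, reporter mRNA from transiently transfected human HepG2 cells was quantified following 24 h exposure; activity was fitted in the positive direction against DMSO.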

Assay [15] has as its target Nuclear receptor subfamily 1 group I member 3 (Homo sapiens) (UniProt Q14994). Nature of the assay: ATG_CAR_TRANS: Attagene TRANS-FACTORIAL HepG2 Assay for human Constitutive Androstane Receptor (CAR) (AID 2282969).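 Note: activators raise reporter mRNA above DMSO so AC50 marks induction.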 Conditions: HepG2 Attagene TRANS-FACTORIAL CAR reporter. A digest of the protocol:
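Signal is reporter mRNA induction relative to DMSO, measured 24 h after dosing by RT-PCR with fluorescent primer extension and capillary electrophoresis. Human HepG2 liver cells carried transiently transfected chimeric NR-Gal4/GAL4-UAS reporter constructs.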

Assay [16] has as its target Estrogen receptor (Homo sapiens) (UniProt P03372). Nature of the assay: ATG_ERa_TRANS: Attagene TRANS-FACTORIAL HepG2 Assay for human Estrogen Receptor alpha (ERa) (AID 2282970). The following applies: HepG2 Attagene TRANS ERa GAL4 reporter, mRNA. A digest of the protocol: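 One of 30 multiplexed endpoints from a HepG2 TRANS system, this one reports ERa-Gal4-driven reporter mRNA. Transcripts were quantified 24 hours post-dosing by fluorescent RT-PCR and capillary electrophoresis, with activity scored as induction over DMSO.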

Assay [17] in a line: ATG_GAL4_TRANS: Attagene TRANS-FACTORIAL HepG2 Assay for GAL4 (Internal Marker) (AID 2282976). Conditions: HepG2 Attagene TRANS GAL4 internal marker reporter. A digest of the protocol: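 HepG2 cells transiently transfected with multiplexed GAL4-UAS reporter constructs were dosed for 24 h. Reporter mRNA was measured by RT-PCR, 6-FAM primer extension, HpaI digestion and capillary electrophoresis, and gain of signal was fitted relative to DMSO.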

In assay [18] the target is Androgen receptor (Homo sapiens) (UniProt P10275). Nature of the assay: ATG_AR_TRANS: Attagene TRANS-FACTORIAL HepG2 Assay for human Androgen Receptor (AR) (AID 2282973). The following applies: HepG2 Attagene TRANS-FACTORIAL AR reporter transcription. A digest of the protocol: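 HepG2 cells transiently transfected with multiplexed GAL4-UAS reporter units and chimeric NR-Gal4 fusion; 24 h compound exposure. Reporter mRNA measured by RT-PCR, 6-FAM labelling, HpaI digestion and capillary electrophoresis; gain-of-signal fitted relative to DMSO baseline.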

In general, AC50 refers to the concentration at which the activity in the assay is half-maximal.

Inconclusive results are not listed. Calls of active or inactive are those of the source. Rule for the calls, unless noted: active = hit-call score of the fitted dose curve at least 0.9, where 1 is the maximum; inconclusive = response in the unintended direction; inactive = score below 0.9.

Nuclear receptor subfamily 4 group A member 2 (Homo sapiens), sequence (P43354 whole entry, looked up, the tested form may be a part): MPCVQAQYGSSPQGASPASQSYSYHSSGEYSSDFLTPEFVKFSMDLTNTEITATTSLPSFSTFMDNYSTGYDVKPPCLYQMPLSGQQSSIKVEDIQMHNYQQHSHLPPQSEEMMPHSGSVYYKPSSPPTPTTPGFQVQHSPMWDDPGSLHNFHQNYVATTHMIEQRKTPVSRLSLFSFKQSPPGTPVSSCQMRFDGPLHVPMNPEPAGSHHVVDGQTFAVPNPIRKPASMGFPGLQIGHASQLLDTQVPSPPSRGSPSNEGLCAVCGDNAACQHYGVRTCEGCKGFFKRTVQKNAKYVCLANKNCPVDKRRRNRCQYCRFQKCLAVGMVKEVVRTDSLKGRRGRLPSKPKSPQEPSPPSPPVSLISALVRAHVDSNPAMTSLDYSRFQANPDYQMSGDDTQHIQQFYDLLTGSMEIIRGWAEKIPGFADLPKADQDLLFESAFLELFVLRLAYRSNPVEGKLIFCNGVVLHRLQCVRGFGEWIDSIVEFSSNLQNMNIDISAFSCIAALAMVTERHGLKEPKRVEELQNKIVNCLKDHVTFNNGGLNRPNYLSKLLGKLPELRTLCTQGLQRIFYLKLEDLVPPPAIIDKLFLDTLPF
Transcriptional activator Myb (Homo sapiens), sequence (P10242 whole entry, looked up): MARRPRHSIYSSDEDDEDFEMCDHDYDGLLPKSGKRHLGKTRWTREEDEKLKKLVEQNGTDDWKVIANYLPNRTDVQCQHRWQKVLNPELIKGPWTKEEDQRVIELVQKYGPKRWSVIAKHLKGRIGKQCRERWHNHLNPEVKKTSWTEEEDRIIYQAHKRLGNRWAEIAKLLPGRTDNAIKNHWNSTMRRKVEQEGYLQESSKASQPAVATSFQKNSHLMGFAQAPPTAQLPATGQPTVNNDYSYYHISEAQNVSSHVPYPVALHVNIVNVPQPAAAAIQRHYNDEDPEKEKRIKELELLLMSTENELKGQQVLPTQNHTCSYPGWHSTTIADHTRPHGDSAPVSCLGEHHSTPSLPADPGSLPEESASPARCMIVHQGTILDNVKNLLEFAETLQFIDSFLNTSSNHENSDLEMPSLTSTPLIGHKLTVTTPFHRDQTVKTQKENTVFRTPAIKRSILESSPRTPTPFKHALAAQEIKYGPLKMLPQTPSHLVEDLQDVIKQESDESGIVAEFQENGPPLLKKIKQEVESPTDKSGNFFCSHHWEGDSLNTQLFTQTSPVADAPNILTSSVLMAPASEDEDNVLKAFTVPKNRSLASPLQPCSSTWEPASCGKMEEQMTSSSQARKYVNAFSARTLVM
Glucocorticoid receptor (Homo sapiens), sequence (P04150 whole entry, looked up, the tested form may be a part): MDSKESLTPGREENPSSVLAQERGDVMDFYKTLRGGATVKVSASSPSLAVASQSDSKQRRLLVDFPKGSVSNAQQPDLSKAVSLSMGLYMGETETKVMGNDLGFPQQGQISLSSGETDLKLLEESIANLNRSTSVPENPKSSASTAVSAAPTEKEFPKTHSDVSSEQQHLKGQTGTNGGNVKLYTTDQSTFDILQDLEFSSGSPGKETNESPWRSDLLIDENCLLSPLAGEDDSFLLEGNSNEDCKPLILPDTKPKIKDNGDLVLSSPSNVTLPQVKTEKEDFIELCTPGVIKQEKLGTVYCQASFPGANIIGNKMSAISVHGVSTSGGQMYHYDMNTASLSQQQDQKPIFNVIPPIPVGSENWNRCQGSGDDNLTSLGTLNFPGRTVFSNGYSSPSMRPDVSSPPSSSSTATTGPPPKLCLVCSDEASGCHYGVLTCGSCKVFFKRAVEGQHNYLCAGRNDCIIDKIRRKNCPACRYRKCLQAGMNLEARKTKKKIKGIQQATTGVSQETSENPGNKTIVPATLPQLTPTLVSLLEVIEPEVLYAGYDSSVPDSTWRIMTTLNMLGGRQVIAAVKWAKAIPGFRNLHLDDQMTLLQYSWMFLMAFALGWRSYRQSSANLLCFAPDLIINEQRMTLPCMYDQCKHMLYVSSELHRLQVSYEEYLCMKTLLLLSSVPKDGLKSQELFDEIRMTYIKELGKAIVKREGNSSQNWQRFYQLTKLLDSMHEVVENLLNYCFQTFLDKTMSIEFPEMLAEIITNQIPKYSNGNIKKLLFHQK
Hepatocyte nuclear factor 4-alpha (Homo sapiens), sequence (P41235 whole entry, looked up, the tested form may be a part): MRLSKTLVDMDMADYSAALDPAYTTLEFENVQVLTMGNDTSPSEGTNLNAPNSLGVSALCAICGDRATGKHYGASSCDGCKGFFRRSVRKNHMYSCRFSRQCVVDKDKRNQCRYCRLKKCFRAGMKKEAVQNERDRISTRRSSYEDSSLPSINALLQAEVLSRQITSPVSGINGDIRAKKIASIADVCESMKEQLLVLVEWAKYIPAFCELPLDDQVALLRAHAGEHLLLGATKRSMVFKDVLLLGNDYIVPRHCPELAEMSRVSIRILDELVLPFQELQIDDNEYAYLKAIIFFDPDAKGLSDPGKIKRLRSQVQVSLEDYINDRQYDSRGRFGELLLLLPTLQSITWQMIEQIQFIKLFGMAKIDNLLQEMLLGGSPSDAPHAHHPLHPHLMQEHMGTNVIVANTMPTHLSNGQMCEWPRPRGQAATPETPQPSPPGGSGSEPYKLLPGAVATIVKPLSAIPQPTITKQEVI
Nuclear receptor subfamily 1 group I member 3 (Homo sapiens), sequence (Q14994 whole entry, looked up, the tested form may be a part): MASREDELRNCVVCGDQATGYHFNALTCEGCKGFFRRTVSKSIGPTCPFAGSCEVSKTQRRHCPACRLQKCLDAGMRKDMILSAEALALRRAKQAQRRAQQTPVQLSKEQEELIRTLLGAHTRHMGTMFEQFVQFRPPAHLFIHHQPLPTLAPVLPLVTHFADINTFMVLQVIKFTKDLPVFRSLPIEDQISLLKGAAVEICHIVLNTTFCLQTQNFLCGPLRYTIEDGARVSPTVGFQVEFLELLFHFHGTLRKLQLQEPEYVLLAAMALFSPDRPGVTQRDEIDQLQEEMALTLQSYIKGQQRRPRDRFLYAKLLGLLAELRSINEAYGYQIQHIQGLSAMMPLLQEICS
Oxysterols receptor LXR-beta (Homo sapiens), sequence (P55055 whole entry, looked up, the tested form may be a part): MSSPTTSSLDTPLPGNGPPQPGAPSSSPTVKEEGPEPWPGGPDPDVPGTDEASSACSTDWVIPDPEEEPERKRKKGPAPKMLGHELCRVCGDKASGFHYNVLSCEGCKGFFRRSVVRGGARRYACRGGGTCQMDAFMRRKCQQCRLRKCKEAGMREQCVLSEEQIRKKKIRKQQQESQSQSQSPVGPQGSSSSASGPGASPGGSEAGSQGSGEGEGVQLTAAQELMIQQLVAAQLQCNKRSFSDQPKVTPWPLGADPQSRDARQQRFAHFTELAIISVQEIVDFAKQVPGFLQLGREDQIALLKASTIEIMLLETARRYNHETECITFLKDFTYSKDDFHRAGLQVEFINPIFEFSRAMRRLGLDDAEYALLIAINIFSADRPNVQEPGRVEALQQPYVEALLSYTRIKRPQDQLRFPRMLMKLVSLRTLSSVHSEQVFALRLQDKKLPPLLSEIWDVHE
Oxysterols receptor LXR-alpha (Homo sapiens), sequence (Q13133 whole entry, looked up, the tested form may be a part): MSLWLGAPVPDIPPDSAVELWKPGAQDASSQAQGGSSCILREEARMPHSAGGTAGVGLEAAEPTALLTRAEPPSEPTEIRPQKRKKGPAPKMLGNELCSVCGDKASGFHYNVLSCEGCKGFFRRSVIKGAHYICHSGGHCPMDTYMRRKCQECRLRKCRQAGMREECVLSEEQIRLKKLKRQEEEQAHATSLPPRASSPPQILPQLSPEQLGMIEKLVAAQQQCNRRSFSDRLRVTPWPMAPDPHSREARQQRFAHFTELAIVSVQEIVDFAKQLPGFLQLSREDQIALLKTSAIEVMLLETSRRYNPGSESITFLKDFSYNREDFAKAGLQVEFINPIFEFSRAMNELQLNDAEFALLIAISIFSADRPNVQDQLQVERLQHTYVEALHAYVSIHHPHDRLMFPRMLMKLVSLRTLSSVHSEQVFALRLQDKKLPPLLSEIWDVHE
X-box-binding protein 1 (Homo sapiens), sequence (P17861 whole entry, looked up): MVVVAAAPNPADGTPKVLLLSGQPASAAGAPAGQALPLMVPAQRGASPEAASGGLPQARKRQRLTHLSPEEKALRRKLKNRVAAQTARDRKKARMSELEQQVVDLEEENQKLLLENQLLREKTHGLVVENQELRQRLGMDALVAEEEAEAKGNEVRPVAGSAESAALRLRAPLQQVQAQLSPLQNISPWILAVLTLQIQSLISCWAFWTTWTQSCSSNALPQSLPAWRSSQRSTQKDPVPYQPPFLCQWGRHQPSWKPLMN
Estrogen receptor (Homo sapiens), sequence (P03372 whole entry, looked up, the tested form may be a part): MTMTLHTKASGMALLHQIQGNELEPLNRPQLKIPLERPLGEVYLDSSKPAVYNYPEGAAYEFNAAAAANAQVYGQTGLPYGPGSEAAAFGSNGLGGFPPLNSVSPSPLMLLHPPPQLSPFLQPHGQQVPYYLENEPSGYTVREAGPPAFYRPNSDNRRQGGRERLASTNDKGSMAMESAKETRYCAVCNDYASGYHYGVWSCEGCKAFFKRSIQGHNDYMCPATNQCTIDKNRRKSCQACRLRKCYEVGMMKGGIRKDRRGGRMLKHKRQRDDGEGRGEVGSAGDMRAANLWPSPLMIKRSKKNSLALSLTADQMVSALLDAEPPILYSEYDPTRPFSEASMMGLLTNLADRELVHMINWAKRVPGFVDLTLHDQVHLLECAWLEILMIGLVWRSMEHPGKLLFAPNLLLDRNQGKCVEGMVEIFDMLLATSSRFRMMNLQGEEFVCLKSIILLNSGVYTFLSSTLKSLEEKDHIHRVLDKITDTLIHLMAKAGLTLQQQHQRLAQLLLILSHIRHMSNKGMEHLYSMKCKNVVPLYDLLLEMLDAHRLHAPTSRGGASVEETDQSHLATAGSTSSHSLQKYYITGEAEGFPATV

For the compound `N#CCCO`, the compound was classed as inactive in [1], in assay [2], in assay [3], in assay [4], in assay [5] and in assay [6]. Moreover, the compound was called inactive in assay [7] and in assay [8].
On to `CCNc1nc(NC(C)(C)C)nc(SC)n1`, for which the call in [1], in assay [2], in assay [4], in assay [9], in [10] and in [5] was inactive. In addition, the result in assay [6], in assay [11], in assay [12], in [13] and in assay [8] was inactive. In addition, the AC50 in assay [3] was 31.8 µM (active).
`C[C@@H](Oc1ccc(Cl)cc1Cl)C(=O)O`: the outcome in assay [1], in assay [2], in assay [3], in assay [4], in assay [14] and in assay [9] was inactive. The outcome in assay [7], in assay [11], in assay [13] and in [8] was inactive.
With `ClC1=C(Cl)[C@]2(Cl)[C@H]3[C@H]([C@H]4C=C[C@H]3C4)[C@@]1(Cl)C2(Cl)Cl`, the compound was classed as inactive in [1], in assay [2], in assay [15], in assay [4], in [14] and in [9]. For the same compound, the call in [11], in assay [12], in assay [13] and in [8] was inactive.
As for `C1CCC(NC2CCCCC2)CC1`, the outcome in [1], in assay [2], in [3], in assay [4], in [14] and in assay [5] was inactive. In addition, the compound was classed as inactive in assay [12] and in assay [8].
Take `Oc1ccc(-c2ccccc2)cc1`: the outcome in assay [1], in assay [2], in assay [9], in assay [10], in assay [11] and in assay [12] was inactive. Also, the call in assay [8] was inactive. Besides, the AC50 was 83.2 µM (active) in assay [3] and 69.4 µM (active) in assay [4].
For the compound `O=C/C=C/c1ccccc1`, the outcome in assay [1], in [2], in [15], in assay [4], in assay [14] and in [9] was inactive. Moreover, the compound was called inactive in assay [5], in assay [7], in assay [12], in [13] and in assay [8]. Also, the AC50 in assay [16] is 27.8 µM (active).
On to `CCOC(=O)/C=C(C)/C=C/C[C@@H](C)CCCC(C)C`, for which the call in assay [1], in assay [3], in assay [4], in assay [17], in assay [7] and in assay [11] was inactive. In assay [12], the compound was classed as inactive. Also, the values for the half-maximal activity concentration (AC50) in [2], in assay [13] and in assay [8] were 47.4 µM (active), 125 µM (active) and 152 µM (active), respectively.
`COP(=S)(OC)Oc1ccc(Sc2ccc(OP(=S)(OC)OC)cc2)cc1`: the AC50 in assay [1] is 57.7 µM (active); in assay [2] it was 61.7 µM (active); in assay [4] it was 6.02 µM (active). In addition, the result in assay [15], in [16], in [18], in assay [5], in assay [6] and in assay [7] was inactive. Besides, the result in [11], in assay [12], in [13] and in assay [8] was inactive.

The record behind these values is PubChem BioAssay (EPA / NIEHS).
